# Bioassay records deposited in PubChem BioAssay by National Center for Advancing Translational Sciences (NCATS).
# Shown are actives, neighbours in structure and some others; about 5.7% of the full set was active somewhere.
# Gal4-VP16 FLuc = inhibits Gal4-VP16 luciferase reporter, ROR gamma counter-screen. Drosophila S2 Gal4-VP16 UAS-luciferase, luminescence, 20 h. Potency, µM (top dose mostly 53.6 µM), without a hit: at the top dose activity, negative = inhibition, usual class: inhibitors. 310,000 tested, 3.5% active;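 also: Gal4-VP16 expression switched on by copper sulfate through the metallothionein promoter; nearly all actives have a fitted effect of over 50% in size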
# B2AR arrestin = recruits beta-arrestin to the human beta2-adrenergic receptor; Potency, µM (highest dose often 46.1 µM), for inactives: at the top dose activation, usual class: activators; beta-arrestin recruitment to beta2AR, cell-based reporter; P07550; 330,000 tested, 0.02% active;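 also: 0% = DMSO controls and full agonism = EC100 isoproterenol or metaproterenol; nearly all actives have a fitted effect of over 65% in size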
# Target sequence (P07550 whole entry, looked up): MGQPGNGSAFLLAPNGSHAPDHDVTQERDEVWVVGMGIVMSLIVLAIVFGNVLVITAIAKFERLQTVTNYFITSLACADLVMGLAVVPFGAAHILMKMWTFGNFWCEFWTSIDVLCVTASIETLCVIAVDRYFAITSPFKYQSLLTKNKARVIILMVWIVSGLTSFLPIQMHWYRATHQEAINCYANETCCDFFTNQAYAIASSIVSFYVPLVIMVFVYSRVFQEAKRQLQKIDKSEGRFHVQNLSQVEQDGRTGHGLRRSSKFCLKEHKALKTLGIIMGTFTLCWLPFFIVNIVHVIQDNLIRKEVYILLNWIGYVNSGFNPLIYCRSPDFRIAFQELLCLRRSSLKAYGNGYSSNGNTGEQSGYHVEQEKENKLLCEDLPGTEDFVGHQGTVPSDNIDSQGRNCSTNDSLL
# NPSR antagonist = neuropeptide S receptor (human) antagonism, cAMP; Q6W5P4; Potency, µM (doses to about 38.3 µM), inactives show at the top dose activity change, negative = inhibition, usual class: inhibitors; 220,000 tested, 1% active; CHO-NPSR cells, cAMP TR-FRET, antagonist mode; also: nearly all actives have a fitted effect of over 50% in size
# RORg inh = inhibitors of mouse ROR gamma transcriptional activity; 310,000 tested, 5.4% active; Drosophila S2 Gal4-RORgamma UAS-luciferase reporter, 20 h; P51450; AID 2551; Potency, µM (highest dose often 53.6 µM), inactives show at the highest dose activity change, negative = inhibition, hits mostly inhibitors; also: nearly all actives have a fitted effect of over 60% in size
#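 Luminescence from a UAS-regulated Photinus luciferase reporter in stably transfected Drosophila Schneider cells is measured; decreased signal marks ROR gamma inhibition. Fusion expression is induced by 700 uM copper sulfate for 20 hr.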
# Starred values were filed as active, the others as inactive; ? = inconclusive; . = no result given; ! = not confirmed by another sample; [ ] = dose if it differs, or a comment. Calls follow the shape of the dose curve; as a rule, active = well fitted curve in the direction sought with a large enough effect; inconclusive = small, poorly fitted or top-dose-only effect, or another doubt; inactive = no such curve, though single readings can be large; an effect the other way counts as inactive or inconclusive. Unless noted, % is scaled to controls: 0 for no effect and ±100 for the full control effect; potency is read from the fitted curve at half-maximal effect.
SMILES,Gal4-VP16 FLuc,B2AR arrestin,NPSR antagonist,RORg inh
CN1CCN(C(=O)Nc2cccc(-c3ccccc3)c2)CC1,3%,-1%,-8%,4%
CCOC(=O)c1c(C)cc(C)n2c1nc1ccccc12,5%,0%,3%[46.1 µM],5.6µM*
CCN(CCCn1c(=S)[nH]c2ncccc2c1=O)c1ccccc1,4µM*,0%,-6%[46.1 µM],1.4µM*
Cc1c(C(=O)NN2CCCCC2)nn(-c2ccc(Cl)cc2Cl)c1-c1ccc(Cl)cc1,-13%,.,.,24%[10 µM]
C=C1C=CS(=O)(=O)N(C(C)C(=O)OC)C1 (stereo not drawn),-4%,.,.,-16%
O=C(CNc1ccc2c(c1)OCO2)N/N=C\c1cn(Cc2ccc(F)cc2)c2ccccc12,10µM*,-2%,-22%,?
CN(C)CCCNC(=O)C[C@H]1C[C@H](C(=O)N2CCOCC2)[C@@]2(C)c3[nH]c4cc(-c5ccco5)ccc4c3CCN2C1=O,.,0%,.,.
COC(=O)c1cc(C(=O)c2ccc(Cl)cc2Cl)cn1C,10%,-1%,-25%[46.1 µM],?
CC12C=CC(=O)C=C1[C@@H](F)CC1C2C(O)CC2(C)C1CC[C@]2(O)C(=O)CO (stereo partly drawn),4%,.,.,4%
CC(C)c1ccc(-n2cccc2/C=C2/C(=N)N3C=CSC3=NC2=O)cc1,16µM*,0%,-42%,7.1µM*
COc1ccc(OC)c(S(=O)(=O)N/N=C\c2cn(CC(N)=O)c3ccccc23)c1,-8%,0%,.,1%
c1ccc(CC2CCN(C3=Nc4cccc5cccc3c45)CC2)cc1,7.1µM*,1%,10µM*,?
O=C(NNC(=O)c1ccccc1OCc1ccccc1Cl)c1csc(N2CCOCC2)n1,?,0%,.,13µM*
CC1=CN2C(=N)/C(=C/c3ccc(Sc4ccc(C)cc4)o3)C(=O)N=C2S1,4µM*,-1%,-10%,2.2µM*
CSc1nc(N2CCOCC2)cc(N2CCOCC2)n1,-7%,0%,-5%,6%
O=S(Cc1ccc(Br)cc1)Cc1nnc(SCc2c(Cl)cccc2Cl)n1-c1ccccc1 (stereo not drawn),?,0%,10µM*,?
O=S(=O)(c1ccccc1)N1CCN(C2CCCCCCC2)CC1,-3%,0%,-13%[46.1 µM],13µM*
Cc1cccc(-c2ccc3ncnc(N(C)Cc4ccco4)c3c2)c1,.,0%,.,.
COc1ccccc1N1C(=S)N=C(Nc2c(C)cccc2C)C12CCCC2,?,0%,15%,7.9µM*
Cc1ccc(S(=O)(=O)Nc2cccc3ccc[n+](C)c23)cc1,-1%,.,.,-12%
O=C(/C=C/c1cccnc1)c1cccc(O)c1,?,-1%,.,?
c1ccc(CCSc2nccn2-c2ccccc2)cc1,-6%,0%,-29%[46.1 µM],10µM*
CN(C)NC(=S)NC1CC2CCC1C2 (stereo not drawn),13µM*,-1%,5%,5.6µM*
CC[C@@H](C)C(N)C(=O)O (stereo partly drawn),3%,.,.,-13%
Cc1cc(C)c(C(=O)NC2CCCc3c2cnn3-c2ccc(C)c(C)c2)c(=O)[nH]1 (stereo not drawn),-14%,-1%,.,?
SMILES,Gal4-VP16 FLuc,B2AR arrestin,NPSR antagonist,RORg inh
CCCCN(Cc1ccco1)S(=O)(=O)c1ccc(-c2ccc(=O)[nH]n2)s1,-1%,0%,.,22%
Cc1ccc(-c2n[nH]c(=S)n2/N=C/c2ccc(C(=O)O)cc2)cc1,-2%,0%,.,-18%
CN(C)c1ccc(/C=N/NC(=O)COc2ccccc2)cc1,-2%,0%,-3%,-1%
Cc1nn(C)c(C(=O)NC(=S)Nc2ccccc2O)c1Cl,3.2µM*,-1%,.,2µM*
Cc1ccccc1Nc1c([N+](=O)[O-])cncc1[N+](=O)[O-],?,0%,.,?
NNc1nncc2ccccc12,?,.,0%[46.1 µM],7.1µM*!
COc1cccc(C=NCCNC(=O)c2nonc2N)c1O,-18%,0%,0%[46.1 µM],?
Cn1c(/C(C#N)=C(\O)c2ccc([N+](=O)[O-])s2)nc2ccccc21,-2%,2%,.,-35%
CCCCCN(C(=O)NC(=O)Nn1cnnc1)S(C)(=O)=O,2%,0%,2%[46.1 µM],-2%
O=C(Cn1ncc(Cl)c(Cl)c1=O)N1CCN(S(=O)(=O)c2ccc3ccccc3c2)CC1,?,-1%,13µM*,13µM*
C#CCOCCOCCOCCNc1nc(N2CCOCC2)nc(N2CCN(C(=O)[C@H](Cc3cc4ccccc4[nH]3)n3cc([C@@H](N)CC(C)C)nn3)CC2)n1,4%,3%,-11%,-25%
Cc1ccc(Nc2nnc(SCC(=O)c3ccc(Br)s3)s2)c(C)c1,?,0%,-20%,35µM*
CCOC(=O)CSc1cc(C)c(C#N)c2nc3ccccc3n12,3%,0%,-5%,-34%
